Compound activity as filed in PubChem.
Shown are actives, neighbours in structure and some others; about 6.7% of the full set was active somewhere.
BoNT F protease – blocks Botulinum neurotoxin F light chain protease; Multiplex microsphere protease cleavage assay, flow cytometry; inhibition, % at 10 µM; actives 0.22% (n = 360,000); in the data active means inhibition above about 35%, passing the limit was not always enough; inconclusive means no clear call, values can overlap the other calls; further: plate controls were buffer without enzyme for full effect and enzyme alone for no effect
Mtb FBA inh – inhibits M. tuberculosis FBA enzyme. P9WQA3. purified M. tuberculosis FBA, fluorescence read-out. inhibition, % at 1 µM. actives 2.3% (n = 360,000). AID 588726; in the data active means inhibition above about 27%;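 further: 0% = vehicle and 100% = reference inhibitor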
Target sequence (P9WQA3 whole entry, looked up): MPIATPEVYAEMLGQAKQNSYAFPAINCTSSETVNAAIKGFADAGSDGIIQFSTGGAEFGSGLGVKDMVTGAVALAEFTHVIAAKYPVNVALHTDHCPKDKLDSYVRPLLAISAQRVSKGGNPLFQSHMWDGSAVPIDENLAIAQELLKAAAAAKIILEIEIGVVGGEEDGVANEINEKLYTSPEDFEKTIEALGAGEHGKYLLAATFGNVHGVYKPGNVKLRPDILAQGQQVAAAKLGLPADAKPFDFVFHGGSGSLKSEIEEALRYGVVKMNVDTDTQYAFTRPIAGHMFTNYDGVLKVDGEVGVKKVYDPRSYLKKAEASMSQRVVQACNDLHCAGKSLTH
Autofluor counter – flagged as autofluorescent in microsphere protease counterscreen; fluorescence intensity (concentration not given with the values); compound autofluorescence counterscreen, microsphere flow cytometry; hits give high values; actives 3.1% (n = 360,000); AID 624483; in the data active means fluorescence intensity above about 16000; inconclusive means no clear call, values can overlap the other calls
BoNT A protease – BoNT A light chain protease inhibition; AID 588499; multiplex microsphere protease substrate cleavage, flow cytometry; actives 0.17% (n = 360,000); inhibition, % at 10 µM; further: plate controls were buffer without enzyme for full effect and enzyme alone for no effect
Anthrax LF inh2 – anthrax lethal factor protease inhibition | P15917 | multiplex microsphere protease cleavage assay, LF | inhibition, % at 10 µM | actives 0.12% (n = 360,000) | AID 588501; further: plate controls were buffer without enzyme for full effect and enzyme alone for no effect
GDH-TPI counter – counter-screen for M. tuberculosis FBA inhibitors: GDH-TPI coupled enzymes. AID 588335. GDH-TPI coupled enzyme counterscreen, NADH absorbance. actives 1.2% (n = 360,000). inhibition, % at 4.8 µM; in the data active means inhibition above about 30%;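 further: 0% = DMSO wells and 100% = wells lacking the enzyme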
Numbers without * were called inactive; ? = inconclusive; . = no result given; + = active, no number. Unless noted, no stated cut-off is given here; in the data, active means inhibition above about 30%; inconclusive means no clear call, values can overlap the other calls; inactive means below that.

SMILES	BoNT F protease	Mtb FBA inh	Autofluor counter	BoNT A protease	Anthrax LF inh2	GDH-TPI counter
CCn1c(SCc2nc3ccccc3nc2C)nnc1-c1cccs1	-1.3	-0.6	3983	-0.2	-0.5	6.2
Cc1ccc(OCCNC(=O)Cn2cnc3c(=O)n(C)c(=O)n(C)c32)cc1C	-2.7	2.9	22531*	-1.2	-1.7	3.6
COc1ccccc1-c1coc2cc(OC(=O)N3CCOCC3)ccc2c1=O	?	2.9	3337	1.0	29.3	4.8
Cc1ccc(NC(=S)NNC(=O)CCn2cc(C)cn2)cc1	1.9	-0.2	20267*	1.1	-0.5	-1.9
COc1cccc(OCc2cc(C(=O)N3CCN(c4ccccc4O)CC3)no2)c1	-3.7	-1.8	4761	-3.3	-2.0	-4.4
Cn1nc(C(=O)NNC(=O)c2ccc(Cl)cc2)ccc1=O	3.8	0.5	?	1.8	4.0	11.8
CC(C)NC(=O)CN1C(=O)C(=O)c2ccccc21	-2.3	3.0	22994*	?	-2.7	8.7
Cc1ccc2nc3c(cc(C(=O)NCC4CCCO4)c(=N)n3CC3CCCO3)c(=O)n2c1 (stereo not drawn)	1.9	+	3882	0.7	32.9*	2.2
O/N=C(/CCc1ccccc1)C1(O)CCCCC1	5.3	-5.2	7896	0.9	1.8	-8.8
Cc1ccc(C(=O)COC(=O)COc2ccccc2C)cc1	5.8	1.6	6252	-1.9	0.4	13.4
Cc1nnc(Nc2ccc(S(N)(=O)=O)cc2)c2ccccc12	-7.9	1.2	3823	0.7	-5.9	34.3*
O=C(Cn1nnc(-c2ccc(F)cc2)n1)N1CCCCC1	-3.2	1.3	4103	-0.5	-0.6	-1.9
Nc1nncn1C(=O)c1cc(Br)ccc1Cl	-3.0	1.1	9504	0.8	9.1	0.5
O=C(c1ccco1)n1nc(-c2ccco2)nc1SCc1ccccc1	4.6	0.1	21774*	2.6	2.0	12.4
Cn1c(SCc2nc3ccccc3[nH]2)nnc1-c1cccnc1	-2.1	-3.0	20145*	?	2.7	-5.8
O=C(c1cc2cc(F)ccc2[nH]1)N1CCN(Cc2ccc3c(c2)OCO3)CC1	20.2	-3.2	?	11.5	3.2	13.3
CCn1c2ccccc2c2nnc(SCC(N)=O)nc21	-4.1	-4.9	10238	-0.3	-1.8	7.9
O=c1cc(CN2CCN(C/C=C/c3ccccc3)CC2)c2cc(O)c(-c3ccccc3)cc2o1	-7.9	-0.3	2048	-0.4	-5.8	0.0
Cc1nc(-n2cc(F)c(=O)[nH]c2=O)c2nc(C)oc2n1	-4.2	-1.6	17089*	-2.5	-4.2	12.2
COc1ccc(CCNc2ccc(S(=O)(=O)N3CCCC3)cc2[N+](=O)[O-])cc1	-1.7	-5.5	7922	0.7	0.6	12.6
CCNC(=O)CN(c1ccc(CC)cc1)S(C)(=O)=O	-0.3	-0.9	23318*	?	-2.5	-12.1
COc1ccc(-c2nc(SCC(=O)NC3CCCC3)c(-c3ccc(OC)cc3)[nH]2)cc1	-3.5	8.5	4223	-0.1	-3.9	12.2
COC(=O)c1ccc(NC(=O)c2ccccc2SC)cc1	-2.1	3.3	16827*	-2.6	-2.4	2.8
Cc1cccc(N2CCN(C(=O)C3CCN(S(=O)(=O)c4cccc5nsnc45)CC3)CC2C)c1 (stereo not drawn)	-7.3	-14.4	5881	-1.7	-3.3	3.1
CCn1c(=NC(=O)c2cccc(N3C(=O)CCC3=O)c2)sc2c(C)ccc(OC)c21	0.6	6.5	4250	-0.1	-4.1	38.3*
SMILES	BoNT F protease	Mtb FBA inh	Autofluor counter	BoNT A protease	Anthrax LF inh2	GDH-TPI counter
O=C(N/N=C/c1cn(CCOc2ccccc2)c2ccccc12)c1ccncc1	-5.2	-0.5	9410	-1.3	-5.5	9.4
C=CCNC(=O)c1ccc(C(=O)c2ccccc2)cc1	1.7	0.6	23162*	-0.3	-0.2	-10.2
Cc1cc(=O)oc2c3c(cc(OCC(=O)Nc4cccnc4)c12)OC(C)(C)CC3	-6.5	12.3	5571	-0.4	-1.6	6.9
CSc1nc2c([nH]1)c(=S)n(C)c(=O)n2C	-2.4	1.1	3768	-0.1	-5.0	34.5*
CC1(C(=O)NC2CCCC2)CCC(=O)N1Cc1ccc2c(c1)OCO2 (stereo not drawn)	-6.9	-2.5	25159*	-4.4	-3.0	-2.5
COc1ccc(S(=O)(=O)N(CC(=O)NCc2ccncc2)Cc2ccccc2)cc1	-19.9	-1.5	4105	-0.2	-1.3	1.1
CCCN1CCN(C(=O)Cn2nc(C)n3c(cc4sccc43)c2=O)CC1	1.1	1.4	5880	-0.8	1.2	0.7
COc1cccc(-c2c(-c3cc(OC)cc(OC)c3)n(C)c3ccc(Br)cc23)c1	1.7	6.8	2869	-0.6	-2.0	22.7
CCN1CCN(Cc2c(O)ccc3c(=O)c(-c4ccccc4OC)coc23)CC1	-5.0	118.8*	12782	0.1	-1.2	28.3
Cc1cccc(Cn2c(C)nc3ccc([N+](=O)[O-])cc3c2=O)c1	-29.0	5.5	3710	-4.1	15.5	19.7
Cc1ccsc1/C=N/NC(=O)c1nnn(-c2nonc2N)c1CN(C)c1ccccc1	-6.3	2.5	5735	-1.1	-2.6	37.0*
CCCN1C(=O)CN(C2CCCCCC2)C(=O)C1c1ccc(C)cc1 (stereo not drawn)	-1.5	2.1	23066*	-1.2	1.7	4.6
COc1ccc(CC(=O)NC2CCN(CC(=O)Nc3ccc4c(c3)OCCO4)CC2)cc1OC	-4.1	0.6	23401*	-0.9	-3.5	2.6
O=C(Cc1c(O)c2ccccc2[nH]c1=O)N(Cc1ccccc1)Cc1ccccc1	-1.5	6.0	22649*	0.8	-2.8	2.1
COC(=O)c1cc2c(s1)-c1cc(F)ccc1OC2	?	61.7*	3297	-4.4	-15.9	30.6*
COc1cc(/C=N/Nc2nc(N3CCCC3)nc(N3CCCC3)n2)ccc1O	-8.8	4.7	8474	-1.2	-2.6	35.4*
CCOC(=O)CSc1nc2sc3c(c2c(=O)n1-c1ccccc1)CCN(C(C)C)C3	4.5	17.3	5608	55.6*	6.0	26.4
Cc1ccc(CCC(=O)Nc2ccc(Cl)cc2Cl)o1	-2.8	-1.4	3523	-0.5	-4.8	-1.8
Cc1ccc2nc(N(CCN(C)C)C(=O)/C=C/c3cccs3)sc2c1	-2.0	4.0	2059	0.6	-0.3	22.3
CC(Oc1ccc(Cl)cc1Cl)C(=O)NC(=S)N1CCc2ccccc21 (stereo not drawn)	0.9	-0.9	2049	-1.0	-3.0	12.2
CC(=O)Oc1ccc2ccc(=O)oc2c1	4.8	+	5179	0.1	-5.8	9.0
O=C(N/C(=C/c1ccc(F)cc1)C(=O)N1CCOCC1)c1ccccc1	?	3.4	30895*	?	?	6.3
COc1ccc(NC(=O)NCc2ccccn2)cc1	-5.5	-6.2	4269	-0.1	1.6	-1.8
Cc1ccc2nsnc2c1S(=O)(=O)Nc1ccccc1C(=O)O	?	0.1	4856	-9.8	-0.6	3.2
COc1cc(C(=O)N/N=C/c2cn(Cc3ccccc3)c3ccccc23)ccc1O	-4.5	-0.7	4719	-2.4	2.4	37.1*
FC(F)(F)c1ccc(CSc2ccccn2)cc1	5.7	3.3	6341	0.2	-3.3	15.4
Cc1ccc(OCCOCCNC(C)C)c(Br)c1	-5.6	3.8	2340	-0.1	0.7	9.1
